From ChEMBL document CHEMBL3433997, “St. Jude Leishmania screening dataset” (2016) come the findings set out here.

Solute carrier family 2, facilitated glucose transporter member 1 (Homo sapiens), sequence (P11166 whole entry): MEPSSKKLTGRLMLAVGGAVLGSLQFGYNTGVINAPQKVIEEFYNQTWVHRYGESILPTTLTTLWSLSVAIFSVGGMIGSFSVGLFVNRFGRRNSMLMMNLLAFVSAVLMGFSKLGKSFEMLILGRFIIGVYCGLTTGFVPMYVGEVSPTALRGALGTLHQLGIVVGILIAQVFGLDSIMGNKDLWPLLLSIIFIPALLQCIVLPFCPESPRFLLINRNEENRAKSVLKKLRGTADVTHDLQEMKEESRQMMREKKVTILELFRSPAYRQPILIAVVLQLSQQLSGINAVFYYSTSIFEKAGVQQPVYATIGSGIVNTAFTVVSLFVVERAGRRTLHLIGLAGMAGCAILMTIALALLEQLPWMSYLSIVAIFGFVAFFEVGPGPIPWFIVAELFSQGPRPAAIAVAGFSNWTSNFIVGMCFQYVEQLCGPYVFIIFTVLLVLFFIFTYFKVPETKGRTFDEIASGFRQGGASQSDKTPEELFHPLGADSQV

The assay addresses Solute carrier family 2, facilitated glucose transporter member 1 (Homo sapiens) (UniProt P11166). Briefly: ST_JUDE_LEISH: Cytotoxicity at 2uM final concentration against transgenic Leishmania Mexicana promastigotes LmGLUT1 that are glucose transport deficient and complemented with the human glucose transporter GLUT1. Activity is measured by DNA content using SYBR green in vitro. It counts as functional.
By inhibition is commonly meant the relative decrease from the control value, in per cent. Take `CN(C)c1ccc(-c2nc3cc(N)ccc3[nH]2)cc1`: the inhibition was -2.7%. Next, `CCCCc1ccc(C(=O)NC2CCN(C[C@H](O)c3ccnc4ccc(OC)cc34)CC2)cc1`: 66.8%. Next, `CCc1nc2ccc(C(=O)OC)nc2n1Cc1ccc2oc(-c3ccccc3N)c(Br)c2c1`: 2.91%; `Cc1nc(C)c(-c2ccc(Br)cc2)c(O)c1Br`: -0.12%; `CCc1ccc2c(c1O)CCN(C)C2Cc1ccccc1Cl` (stereo unspecified): 8.14%. Regarding `COc1ccc(Nc2ncc3c(-c4ccc(NC(=O)c5cccc(C(F)(F)F)c5)cc4)c[nH]c3n2)cc1OC`, the inhibition came out at 0.57%. As for `O=C(CN1CCN(C(=O)c2ccco2)CC1)Nc1ccc(Br)cc1Cl`, the figure is -3.24%; as for `Cc1c(-c2cccc(CNCCc3ccc(Cl)cc3)c2)cnc(N)c1C`, -3.87%; as for `Nc1c(Cl)cc(C(O)CNCCCCCOCCc2ccccc2)cc1C(F)(F)F` (stereo unspecified), 8.73%. As for `CC1CN(Cc2ccc(-c3ccc(-c4nc5ccccc5[nH]4)cc3)cc2)CC(C)O1` (stereo unspecified), the figure is 6.34%; as for `CC(C)CCN1CCCN(Cc2cccc(NC(=O)c3ccc(-c4ccccc4)cc3)c2)CC1`, 2.17%; as for `Clc1cc(Cl)c2cc(CNCCCNc3ccc4ccccc4n3)[nH]c2c1`, 0.53%. With `Cc1cc(Nc2ccncc2)n2nc(C)c(-c3ccc(Cl)cc3)c2n1`, the inhibition was 11.6%. Next, `COC(=O)c1cccc(NC(=O)NC2CCN(c3ccnc(Nc4cc(OC)c(OC)c(OC)c4)n3)C2)c1` (stereo unspecified): 10.5%; `CCCCNCc1ccc(-c2nc(CN(CCCn3ccnc3)C(=O)Nc3ccc(CC)cc3)cs2)cc1`: 7.74%. On to `COC(=O)c1ccc(NC(=O)c2ccc(CCN3CCC(c4nc(COCC(F)(F)F)c(-c5ccc(F)cc5)o4)CC3)cc2)cc1`, for which the inhibition worked out at 3.21%.
